Screening results (PubChem)
This is a sample that favours compounds with a hit; in the whole collection about 2.4% have one here.
D2 ag-1: HTS Assay for Allosteric Agonists of the Human D2 Dopamine Receptor: Primary Screen for Agonists. activation, % at 2 µM. 340,000 compounds, 0.53% hits. HEK293 T-REx D2 cells, calcium flux agonist mode. D(2) dopamine receptor (Homo sapiens), P14416;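 active means activation over 3 SD above normal in the single-dose calcium agonist read, cut at about 30% in these data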; further: 0% is about no effect
Target sequence (P14416 whole entry, looked up): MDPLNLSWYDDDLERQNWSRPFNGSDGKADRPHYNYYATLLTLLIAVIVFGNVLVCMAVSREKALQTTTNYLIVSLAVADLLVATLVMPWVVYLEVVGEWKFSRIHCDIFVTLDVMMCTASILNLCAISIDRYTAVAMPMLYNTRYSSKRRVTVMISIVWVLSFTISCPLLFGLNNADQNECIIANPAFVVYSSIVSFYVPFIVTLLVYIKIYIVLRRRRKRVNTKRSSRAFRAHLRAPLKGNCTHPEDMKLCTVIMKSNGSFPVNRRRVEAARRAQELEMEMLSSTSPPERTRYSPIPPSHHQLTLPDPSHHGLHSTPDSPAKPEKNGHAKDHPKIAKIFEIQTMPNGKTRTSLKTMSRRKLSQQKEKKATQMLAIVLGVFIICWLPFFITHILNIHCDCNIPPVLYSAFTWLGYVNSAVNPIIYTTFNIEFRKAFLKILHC
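Agonism is scored from calcium flux in a force-coupled, inducible HEK293 cell line expressing D2, read kinetically for 180 s after compound addition against dopamine controls.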
D2 antagonist: HTS Assay for Allosteric Antagonists of the Human D2 Dopamine Receptor: Primary Screen for Antagonists; D(2) dopamine receptor (Homo sapiens), P14416; HEK293 TREx D2 cells, calcium flux, dopamine EC80; inhibition, % at 10 µM; 340,000 compounds, 2% hits; in the data active means inhibition above about 30%; inactive means below that, where a call was filed; further: 0% is about no effect
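Calcium flux kinetic readout in an inducible HEK293 TREx D2 line plated overnight at 30 C. After 180 s compound exposure, an EC80 dopamine challenge follows with another 180 s kinetic read to detect antagonism.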
D2 ag-2: Beta-Arrestin HTS for Positive Allosteric Modulators of the Human D2 Dopamine Receptor: Agonists. activation, % (no concentration beside the values). D(2) dopamine receptor (Homo sapiens), P14416. DiscoveRx PathHunter D2 beta-arrestin, luminescence, 90 min; 100% = 57 uM dopamine signal. 360,000 compounds, 0.084% hits; in the data active means activation above about 40%; inconclusive means between about 15% and that limit
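Agonist mode: compounds alone added to overnight-plated D2 PathHunter cells for 90 min at 37 C, with 57 uM final dopamine (EC100) defining full response. Beta-arrestin recruitment detected by chemiluminescent reagent, read after 1 h at ambient temperature.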
D2 PAM-1: HTS Assay for Positive Allosteric Modulators of the Human D2 Dopamine Receptor: Primary Screen for Potentiators; D(2) dopamine receptor (Homo sapiens), P14416; HEK293 T-REx D2, calcium flux, EC20 dopamine potentiation; potentiation, % at 10 µM; 340,000 compounds, 0.34% hits; AID 485347, 2010;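 active means potentiation over 3 SD above the plate norm, cut at about 30% in these data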; further: 0% is about no effect
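Primary screen. Calcium kinetics in induced HEK293 T-REx D2 cells: compound pre-addition 180 s, EC20 dopamine, 180 s more.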
D2 PAM-2: Beta-Arrestin HTS for Positive Allosteric Modulators of the Human D2 Dopamine Receptor: Potentiators; D(2) dopamine receptor (Homo sapiens), P14416; DiscoveRx D2 beta-arrestin cells, luminescence, 90 min; 100% = 57 uM dopamine signal; 360,000 compounds, 0.23% hits; potentiation, % (concentration not given with the values); in the data active means potentiation above about 50%; inconclusive means mostly about 30% to 49%
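D2 cells co-treated with compound plus 50 nM dopamine (EC20) for 90 min at 37 deg C to detect potentiation. Beta-arrestin recruitment was read as enzyme-fragment luminescence after 1 h at ambient temperature. Full response was set by 57 uM dopamine.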
* marks the source's active call; other numbers are inactive results.

Screening O=C(COC(=O)/C=C/c1ccc(Cl)cc1)Nc1ccccc1 returned D2 ag-1 0, D2 antagonist -2, D2 ag-2 -2, D2 PAM-1 41* and D2 PAM-2 -7.
COc1ccc(F)cc1C(=O)C1CCCN(Cc2ccc(Oc3ncccn3)cc2)C1 (stereo not given) was read as D2 ag-1 0, D2 antagonist 49*, D2 ag-2 -4, D2 PAM-1 -20 and D2 PAM-2 -20.
For CC1(C)CC(=O)C2=C(C1)N(c1ccc(F)cc1)C(=O)NC2(C(F)(F)F)C(F)(F)F the results were D2 ag-1 -1, D2 antagonist 8, D2 ag-2 -1, D2 PAM-1 -19 and D2 PAM-2 8.
Screening CCOc1ccccc1NC(=O)CCNS(=O)(=O)c1ccc2c(c1)CCN2C(=O)C1CC1 returned D2 ag-1 7 and D2 PAM-1 -5.
Cc1cc(-c2ccccc2)nc2cc(C(=O)NCc3ccco3)nn12 was read as D2 ag-1 0, D2 antagonist 1, D2 ag-2 -2, D2 PAM-1 36* and D2 PAM-2 -4.
`O=C(Nc1ccc(Cl)cc1C(F)(F)F)C(Sc1nnc(-c2cccs2)o1)c1ccccc1` (stereo not given) gave D2 ag-1 1, D2 antagonist 10, D2 ag-2 -3, D2 PAM-1 -11 and D2 PAM-2 -12.
Nc1c(-c2nc(-c3ccccc3Cl)no2)nnn1-c1ccccc1C(F)(F)F was read as D2 PAM-1 1.
Screening CC(C)(C)C(=O)NC(=S)NNC(=O)c1ccc(-c2ccccc2)cc1 returned D2 ag-1 90*, D2 antagonist 64*, D2 ag-2 -14, D2 PAM-1 -28 and D2 PAM-2 -34.
`CNCCCN1c2ccccc2CCc2ccccc21` gave D2 ag-1 2, D2 antagonist 39*, D2 ag-2 -1, D2 PAM-1 -23 and D2 PAM-2 -28.
CCN(CC)CCNC(=O)c1ccc(NC(C)=O)cc1 was read as D2 ag-1 1, D2 antagonist -4, D2 ag-2 -2, D2 PAM-1 -4 and D2 PAM-2 2.
Cc1cccc(NC(=S)NC2CC3CCCC(C2)N3Cc2ccccc2)c1C (stereo not given) was read as D2 ag-1 0, D2 antagonist 105*, D2 ag-2 -2, D2 PAM-1 -28 and D2 PAM-2 -21.
CCN(C(=O)c1cc2c(s1)-c1c(C)cccc1OC2)c1cc(C)ccc1C was read as D2 PAM-1 14.
`O=C(Cn1cc(/C=N/O)c2ccccc21)N1CCOCC1` gave D2 ag-1 1, D2 antagonist 39*, D2 ag-2 -5, D2 PAM-1 -5 and D2 PAM-2 -9.
For Cc1cc(C)cc(N=Cc2[nH]c3ccc(Br)c(Cl)c3c2O)c1 the results were D2 ag-1 34*, D2 antagonist -4, D2 ag-2 6, D2 PAM-1 -4 and D2 PAM-2 -12.
`CCCn1cnc2c(=O)oc3ccccc3c21` gave D2 ag-1 0, D2 antagonist 39*, D2 ag-2 -5, D2 PAM-1 5 and D2 PAM-2 -9.
`CCN(CC)CCNC(=O)c1ccc(Sc2ccc(Cl)cc2)c(NC(C)=O)c1` gave D2 ag-1 0, D2 antagonist 36*, D2 ag-2 -6, D2 PAM-1 -31 and D2 PAM-2 -18.
`CCOc1ccc2nc(Cl)c(C3CC(c4ccc(C)cc4)=NN3C(=O)CCCC(=O)O)cc2c1` (stereo not given) gave D2 ag-1 1 and D2 PAM-1 7.
COc1ccccc1N1CCN(S(=O)(=O)CCNC(=O)CC2CCCC2)CC1 was read as D2 ag-2 0 and D2 PAM-2 -44.
CCOc1ccc(CNC(=O)C2CCN(S(=O)(=O)c3cn(C)cn3)CC2)cc1OC was read as D2 ag-1 1 and D2 PAM-1 3.
`CCOC(=O)N1CCC(NC(=O)CS(=O)(=O)Cc2nc(-c3cccc(OC)c3)oc2C)CC1` gave D2 ag-1 0, D2 antagonist 24, D2 ag-2 0, D2 PAM-1 97* and D2 PAM-2 -6.
`Cc1cc(C)cc(Oc2nc3c(c(=O)n(C)c(=O)n3C)n2Cc2ccc(F)cc2)c1` gave D2 ag-1 -1 and D2 PAM-1 2.
`Nc1ccc(S(=O)(=O)c2cc(O)c3ccccc3c2O)cc1` gave D2 ag-2 inconclusive and D2 PAM-2 51*.
`COc1ccccc1N1CCN(C2CCCN(C(=O)c3ccoc3C)C2)CC1` (stereo not given) gave D2 ag-1 0, D2 antagonist 31*, D2 ag-2 -3, D2 PAM-1 -16 and D2 PAM-2 -47.
Screening COC(=O)c1cc(C(=O)N2CCN(c3cccc(Cl)c3)CC2)cc([N+](=O)[O-])c1 returned D2 ag-1 0, D2 antagonist 30*, D2 ag-2 12, D2 PAM-1 -4 and D2 PAM-2 17.
COCCSc1ccccc1C(=O)NCCCn1ccnc1 was read as D2 ag-1 0, D2 antagonist 39*, D2 ag-2 -1, D2 PAM-1 4 and D2 PAM-2 -8.
`COc1ccc(NC(=O)COC(=O)c2cc(OC)c(OC)cc2NC(=O)c2ccco2)cc1OC` gave D2 ag-1 0, D2 antagonist 58*, D2 ag-2 -1, D2 PAM-1 17 and D2 PAM-2 -5.
CCc1ccc(NC(=O)C(=O)NCCN2CCN(C(=O)c3ccc(OC)cc3)CC2)cc1 was read as D2 ag-2 -3 and D2 PAM-2 -17.
O=C(COC(=O)COc1ccccc1)NC12CC3CC(CC(C3)C1)C2 was read as D2 ag-1 0, D2 antagonist 34*, D2 ag-2 -2, D2 PAM-1 19 and D2 PAM-2 -4.
Screening CCc1ccccc1NC(=S)NC1CC2CCC(C1)N2Cc1ccc(F)cc1 (stereo not given) returned D2 ag-1 1, D2 antagonist 78*, D2 ag-2 0, D2 PAM-1 -28 and D2 PAM-2 -6.
